Data published in PubChem BioAssay.

assay: Pseudomonas biofilm growth suppression – PAO1 strain, BacTiter-Glo luminescence, LB-PBS, primary screen (AID 1144); conditions: P. aeruginosa PAO1 biofilm, 12 h, higher = more signal

z-score, inactive:
CC(C)(C)N1C(=O)[C@H]2[C@H]3[C@H](O)[C@H](O)CC(=NOCc4ccccc4)[C@@H]3CC[C@H]2C1=O 0.614
O=C1[C@H]2[C@H]3[C@H](O)[C@H](O)CC(=NOC[C@@H](O)COCc4ccco4)[C@H]3CC[C@H]2C(=O)N1c1cccc(Oc2ccccc2)c1 -0.0166
CC(C)=CCCC(C)=CCON=C1C[C@@H](O)[C@@H](O)[C@@H]2[C@@H]3C(=O)N(C[C@@H]4CCCO4)C(=O)[C@@H]3CC[C@@H]12 0.518
Cc1ccc(S(=O)(=O)N[C@@H]2COC(=O)[C@H](C)COC(=O)CC=C[C@H]2C)cc1 0.317
CCc1cc2c(nc1CC)CCN(CCC(C)=NO[C@@H](C)c1cc(-c3c(C)cc(C)cc3C)no1)C2 -0.626
CC(=O)OC[C@H]1O[C@@H](ON=C(C)CCN2CCc3nc(-c4ccccc4)c(-c4ccccc4)cc3C2)[C@H](OC(C)=O)[C@@H](OC(C)=O)[C@@H]1OC(C)=O 0.305
Cc1ccc(S[C@]2(C(=O)NCC(F)(F)F)CC(=O)N(Cc3ccccc3Cl)[C@@H]2c2ccc(CO)cc2I)cc1 0.977
CO[C@@H]1COC(=O)CC=C[C@@H](C)COC(=O)[C@H](COCc2ccccc2)NC(=O)CC=C[C@H]1C 0.324
O[C@@H](Cc1ccccc1)[C@H]1C2C=CCCC(c3ccccc3)=C2CN1Cc1cccc(Cl)c1 (stereo partly drawn) -0.577
CC(=O)OC[C@H]1O[C@H](CCON=C[C@@H](C)[C@H](OCc2ccccc2)C(C)C)C=C[C@@H]1OC(C)=O 0.0966
CC1(C)OCC(C(O)C2=CCCCC2=O)CO1 (stereo not drawn) -0.432
CO[C@@H]1COC(=O)CC=C[C@@H](C)[C@@H]2C=C[C@H](O)[C@@H](COC(=O)[C@H](C)NC(=O)CC=C[C@H]1C)O2 -0.972
CCCCCN1CC=CC23O[C@@H]4C=CCOC(=O)[C@@H]4[C@H]2C(=O)N(CCCCCCO)[C@@H]3C1=O (stereo partly drawn) 0.851
COCCCNC(=O)[C@@]1(C)c2ccccc2C(=O)N(Cc2ccc(OC(F)(F)F)cc2)[C@H]1c1ccc(CO)cc1 -0.27
CC(C)[C@@H](OCc1ccccc1)[C@H](C)C=NO[C@H](C)c1cn([C@H](CO)Cc2ccccc2)nn1 0.403
c1ccc(C2NCCc3c2[nH]c2ccccc32)cc1 (stereo not drawn) -0.0191
O=C1NC(=O)C2C1C=CC(C(O)Cc1ccccc1)N2Nc1ccccn1 (stereo not drawn) -0.314
CCOC(=O)[C@H](Cc1ccccc1)NC(=O)CCC1CC(OC(=O)NCCc2ccc(F)cc2)CC2(CCCC(COC(=O)NCC(c3ccccc3)c3ccccc3)O2)O1 (stereo partly drawn) 0.338
COCCOC(=O)N1C(=O)[C@@]2(c3cc(C#Cc4ccc(OC)cc4)ccc31)[C@H](C(=O)N1CCN(c3ncccn3)CC1)[C@H]1C(=O)O[C@H](c3ccccc3)[C@H](c3ccccc3)N1[C@@H]2c1ccc(OCCO)cc1 -0.118
CC(=O)OC[C@H]1O[C@@H](ON=C[C@@H](C)[C@H](OCc2ccccc2)C(C)C)[C@H](OC(C)=O)[C@@H](OC(C)=O)[C@@H]1OC(C)=O -0.379
COC(=O)CC=C[C@@H](C)[C@@H](C=NO[C@H](C)c1cn([C@@H]2COC[C@H]2O)nn1)OC -1.66
CC(CCN1CCc2nc(-c3ccccc3)c(-c3ccccc3)cc2C1)=NOC(C)CN1CCCCc2nc(C)c(C)cc21 (stereo not drawn) -0.075
CC(=O)OC[C@H]1O[C@H](C#CCCCc2ccccc2)C=C[C@@H]1OC(C)=O 0.952
CCOc1ccc(N2C(=O)/C(=C/C=C/c3ccccc3OC)S(=O)(=O)C2c2cccc([N+](=O)[O-])c2)cc1 (stereo not drawn) -1.57
COC(=O)[C@@H]1N=C(c2ccc(OCCCO)cc2)O[C@@H]1c1ccccc1N=[N+]=[N-] -0.943
CCN1C(=O)[C@H]2[C@H]3[C@H](O)[C@H](O)CC(=NOC(C)CN4CCCCc5nc(C)c(C)cc54)[C@@H]3CC[C@H]2C1=O (stereo partly drawn) 1.07
CC(C)(C)OC(=O)CC[C@]1(C(N)=O)COC(c2ccc(OCCCO)cc2)=N1 0.361

assay: basal CRE-LacZ reporter activity in PC12 – cell-based, unstimulated, primary screen (AID 1145); conditions: no forskolin, luminescence, 4.5 h, higher = more signal, called active from +8 up or from −8 down

z-score, inactive:
NCCCCCNC(=O)[C@@H]1C[C@@H]2C(=O)N3CCC[C@H]3C(=O)N2[C@@H]1c1cccc(OCCO)c1 -0.264
C=CC[C@]1(C(=O)NCc2ccccc2)N=C(c2ccc(OCCCO)cc2)O[C@H]1c1ccccc1 0.848
COCCOC(=O)N1C(=O)[C@@]2(c3cc(C#CCNC(N)=O)ccc31)[C@H](c1ccc(O)cc1)N1[C@H](c3ccccc3)[C@H](c3ccccc3)OC(=O)[C@H]1[C@@H]2C(=O)N1CCCCCCC1 -1.57
O=C1[C@H]2[C@H]3[C@H](O)[C@H](O)CC(=NO[C@@H]4O[C@H](CO)[C@@H](O)[C@H](O)[C@H]4O)[C@@H]3CC[C@H]2C(=O)N1Cc1ccc2c(c1)OCO2 0.245
O=C1[C@H]2[C@H]3[C@H](O)[C@H](O)CC(=NOCc4ccccc4)[C@@H]3CC[C@H]2C(=O)N1C1CCCCC1 0.519
O=C1[C@H]2[C@H]3[C@H](O)[C@H](O)CC(=NO[C@@H]4O[C@H](CO)[C@@H](O)[C@H](O)[C@H]4O)[C@H]3CC[C@H]2C(=O)N1Cc1ccc2c(c1)OCO2 0.525
O=C(NN=C1C[C@@H](O)[C@@H](O)[C@@H]2[C@@H]3C(=O)N(c4cccc(Oc5ccccc5)c4)C(=O)[C@@H]3CC[C@H]12)OCc1ccccc1 -0.0199
CC(C)CON=C1C[C@@H](O)[C@@H](O)[C@@H]2[C@@H]3C(=O)N([C@@H](C)c4ccccc4)C(=O)[C@@H]3CC[C@H]12 -0.383
CC(=O)O[C@H]1C2=C(C(=O)[C@@H]3O[C@@H]31)[C@H]1C(C)O[C@@H]2[C@@]23C(=O)[C@@H]4O[C@@H]4[C@@H](O)C2=CO[C@H](C)[C@@H]13 (stereo partly drawn) 0.108
CC(C)(C)N1C(=O)[C@H]2[C@H]3[C@H](O)[C@H](O)CC(=NOCc4ccccc4)[C@@H]3CC[C@H]2C1=O 0.16
O=C1[C@H]2[C@H]3[C@H](O)[C@H](O)CC(=NOC[C@@H](O)COCc4ccco4)[C@H]3CC[C@H]2C(=O)N1c1cccc(Oc2ccccc2)c1 -0.21
CC(C)=CCCC(C)=CCON=C1C[C@@H](O)[C@@H](O)[C@@H]2[C@@H]3C(=O)N(C[C@@H]4CCCO4)C(=O)[C@@H]3CC[C@@H]12 -0.659
Cc1ccc(S(=O)(=O)N[C@@H]2COC(=O)[C@H](C)COC(=O)CC=C[C@H]2C)cc1 0.0676
CCc1cc2c(nc1CC)CCN(CCC(C)=NO[C@@H](C)c1cc(-c3c(C)cc(C)cc3C)no1)C2 0.429
CC(=O)OC[C@H]1O[C@@H](ON=C(C)CCN2CCc3nc(-c4ccccc4)c(-c4ccccc4)cc3C2)[C@H](OC(C)=O)[C@@H](OC(C)=O)[C@@H]1OC(C)=O 1.41
Cc1ccc(S[C@]2(C(=O)NCC(F)(F)F)CC(=O)N(Cc3ccccc3Cl)[C@@H]2c2ccc(CO)cc2I)cc1 3.13
CO[C@@H]1COC(=O)CC=C[C@@H](C)COC(=O)[C@H](COCc2ccccc2)NC(=O)CC=C[C@H]1C 0.605
O[C@@H](Cc1ccccc1)[C@H]1C2C=CCCC(c3ccccc3)=C2CN1Cc1cccc(Cl)c1 (stereo partly drawn) 2.58
CC(=O)OC[C@H]1O[C@H](CCON=C[C@@H](C)[C@H](OCc2ccccc2)C(C)C)C=C[C@@H]1OC(C)=O 1.16
CC1(C)OCC(C(O)C2=CCCCC2=O)CO1 (stereo not drawn) -0.431
CO[C@@H]1COC(=O)CC=C[C@@H](C)[C@@H]2C=C[C@H](O)[C@@H](COC(=O)[C@H](C)NC(=O)CC=C[C@H]1C)O2 -0.324
CCCCCN1CC=CC23O[C@@H]4C=CCOC(=O)[C@@H]4[C@H]2C(=O)N(CCCCCCO)[C@@H]3C1=O (stereo partly drawn) -0.342
COCCCNC(=O)[C@@]1(C)c2ccccc2C(=O)N(Cc2ccc(OC(F)(F)F)cc2)[C@H]1c1ccc(CO)cc1 0.585
CC(C)[C@@H](OCc1ccccc1)[C@H](C)C=NO[C@H](C)c1cn([C@H](CO)Cc2ccccc2)nn1 0.987
c1ccc(C2NCCc3c2[nH]c2ccccc32)cc1 (stereo not drawn) -0.253
O=C1NC(=O)C2C1C=CC(C(O)Cc1ccccc1)N2Nc1ccccn1 (stereo not drawn) 0.0603
CCOC(=O)[C@H](Cc1ccccc1)NC(=O)CCC1CC(OC(=O)NCCc2ccc(F)cc2)CC2(CCCC(COC(=O)NCC(c3ccccc3)c3ccccc3)O2)O1 (stereo partly drawn) 0.286
COCCOC(=O)N1C(=O)[C@@]2(c3cc(C#Cc4ccc(OC)cc4)ccc31)[C@H](C(=O)N1CCN(c3ncccn3)CC1)[C@H]1C(=O)O[C@H](c3ccccc3)[C@H](c3ccccc3)N1[C@@H]2c1ccc(OCCO)cc1 -0.606
CC(=O)OC[C@H]1O[C@@H](ON=C[C@@H](C)[C@H](OCc2ccccc2)C(C)C)[C@H](OC(C)=O)[C@@H](OC(C)=O)[C@@H]1OC(C)=O 2.19
COC(=O)CC=C[C@@H](C)[C@@H](C=NO[C@H](C)c1cn([C@@H]2COC[C@H]2O)nn1)OC 0.518
CC(CCN1CCc2nc(-c3ccccc3)c(-c3ccccc3)cc2C1)=NOC(C)CN1CCCCc2nc(C)c(C)cc21 (stereo not drawn) -0.147
